Measured values as given in PMC7862700, “An all-to-all approach to the identification of sequence-specific readers for epigenetic DNA modifications on cytosine”.

Legend:
Test in all cases: DAPPL (digital affinity profiling via proximity ligation, sequencing); 10 mM Tris-HCl pH 7.5, 50 mM NaCl, 1 mM DTT, 4% glycerol, room temperature, 30 min; GST-TFs on glutathione beads, 16-mer random dsDNA library, 0.1% formaldehyde crosslink after washing; high values mean tight binding
FLI1 = target: T1, FLI1 (Homo sapiens, UniProt Q01543 1-452); settings: protein: recombinant; tags: N-terminal GST; dsDNA, one strand shown
T1 sequence: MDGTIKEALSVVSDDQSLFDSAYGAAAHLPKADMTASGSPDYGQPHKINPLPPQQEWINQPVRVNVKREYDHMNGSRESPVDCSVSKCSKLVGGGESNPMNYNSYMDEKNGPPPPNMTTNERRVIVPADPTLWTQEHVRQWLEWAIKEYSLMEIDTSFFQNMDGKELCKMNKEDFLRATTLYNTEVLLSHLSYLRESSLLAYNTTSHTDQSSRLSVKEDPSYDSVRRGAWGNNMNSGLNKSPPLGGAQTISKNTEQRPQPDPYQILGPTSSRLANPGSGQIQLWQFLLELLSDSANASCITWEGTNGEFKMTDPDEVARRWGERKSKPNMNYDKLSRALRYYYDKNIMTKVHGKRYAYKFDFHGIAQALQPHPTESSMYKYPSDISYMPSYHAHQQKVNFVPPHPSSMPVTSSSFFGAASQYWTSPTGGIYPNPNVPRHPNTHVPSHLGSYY
Summary of the method: (§1)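 After expression in yeast as GST fusions, human transcription factors were bound to glutathione beads, DNA-barcoded and mixed with a tag-only sample. The pools were incubated with 200 nmole of a 16-mer random double-stranded DNA library in Tris/NaCl/DTT/glycerol buffer (30 min, room temperature), washed and crosslinked with 0.1% formaldehyde. Proximity ligation with BsaI/T4 ligase ran for 1 h at 37 °C, before PCR amplification and sequencing on an Illumina NextSeq500. Binding signal is a hexamer's read frequency for a factor divided by its frequency for the tag-only sample.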

ELK1 = target: T2, ELK1 (Homo sapiens, UniProt P19419 1-428); settings: protein: recombinant; tags: N-terminal GST; dsDNA, one strand shown
T2 sequence: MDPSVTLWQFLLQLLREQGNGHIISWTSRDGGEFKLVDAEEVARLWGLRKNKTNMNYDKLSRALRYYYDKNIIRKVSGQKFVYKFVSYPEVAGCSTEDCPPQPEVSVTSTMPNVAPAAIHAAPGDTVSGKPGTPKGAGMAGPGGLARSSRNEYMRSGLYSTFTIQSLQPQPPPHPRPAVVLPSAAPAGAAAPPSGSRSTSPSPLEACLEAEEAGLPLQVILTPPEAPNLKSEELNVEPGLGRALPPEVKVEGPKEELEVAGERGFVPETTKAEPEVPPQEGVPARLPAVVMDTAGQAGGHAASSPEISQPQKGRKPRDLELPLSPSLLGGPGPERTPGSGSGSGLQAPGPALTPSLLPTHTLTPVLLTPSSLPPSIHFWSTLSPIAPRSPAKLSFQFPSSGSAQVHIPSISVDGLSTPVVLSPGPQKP
Summary of the method: as §1

GABPA = target: T3, GABPA (Homo sapiens, UniProt Q06546 1-454); settings: protein: recombinant; tags: N-terminal GST; dsDNA, one strand shown
T3 sequence: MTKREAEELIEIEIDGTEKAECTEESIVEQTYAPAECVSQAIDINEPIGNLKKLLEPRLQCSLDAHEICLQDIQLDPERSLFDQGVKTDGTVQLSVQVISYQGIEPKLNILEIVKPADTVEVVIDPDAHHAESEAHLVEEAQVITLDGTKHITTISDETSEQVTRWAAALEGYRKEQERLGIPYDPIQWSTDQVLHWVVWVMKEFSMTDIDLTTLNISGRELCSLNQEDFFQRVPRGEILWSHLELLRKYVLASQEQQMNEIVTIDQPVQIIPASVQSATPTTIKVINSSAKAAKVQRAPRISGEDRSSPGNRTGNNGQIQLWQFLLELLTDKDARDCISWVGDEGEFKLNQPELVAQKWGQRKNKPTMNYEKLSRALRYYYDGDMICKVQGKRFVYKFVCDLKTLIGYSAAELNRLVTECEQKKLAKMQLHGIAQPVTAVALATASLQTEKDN
Summary of the method: as §1

ERG = target: T4, ERG (Homo sapiens, UniProt P11308 1-479); settings: protein: recombinant; tags: N-terminal GST; dsDNA, one strand shown
T4 sequence: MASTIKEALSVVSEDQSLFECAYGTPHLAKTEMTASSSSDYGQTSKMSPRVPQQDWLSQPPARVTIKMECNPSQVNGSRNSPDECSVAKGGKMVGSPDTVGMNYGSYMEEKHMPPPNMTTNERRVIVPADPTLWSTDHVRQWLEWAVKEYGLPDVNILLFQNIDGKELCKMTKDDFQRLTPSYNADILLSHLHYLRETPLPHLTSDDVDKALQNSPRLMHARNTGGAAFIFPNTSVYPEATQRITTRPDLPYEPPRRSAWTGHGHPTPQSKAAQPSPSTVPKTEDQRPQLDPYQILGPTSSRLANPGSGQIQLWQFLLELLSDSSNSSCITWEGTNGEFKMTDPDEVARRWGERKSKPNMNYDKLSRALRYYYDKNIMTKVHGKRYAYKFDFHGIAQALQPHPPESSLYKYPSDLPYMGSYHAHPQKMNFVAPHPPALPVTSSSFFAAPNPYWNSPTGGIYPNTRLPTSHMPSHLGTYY
Summary of the method: as §1

ELF1 = ELF1 (Homo sapiens, UniProt P32519 1-619); settings: protein: recombinant; tags: N-terminal GST; dsDNA, one strand shown
Summary of the method: as §1

EHF = target: T5, EHF (Homo sapiens, UniProt Q9NZC4 1-300); settings: protein: recombinant; tags: N-terminal GST; dsDNA, one strand shown
T5 sequence: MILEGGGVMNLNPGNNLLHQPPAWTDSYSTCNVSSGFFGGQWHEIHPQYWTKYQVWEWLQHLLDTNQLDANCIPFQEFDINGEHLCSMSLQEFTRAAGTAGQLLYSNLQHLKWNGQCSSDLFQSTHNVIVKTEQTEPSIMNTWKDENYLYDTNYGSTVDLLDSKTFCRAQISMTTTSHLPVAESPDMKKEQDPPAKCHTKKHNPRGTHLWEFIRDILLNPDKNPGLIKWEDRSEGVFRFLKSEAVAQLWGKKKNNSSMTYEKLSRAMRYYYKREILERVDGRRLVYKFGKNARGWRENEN
Summary of the method: as §1

SPI1 = SPI1 (Homo sapiens, UniProt P17947 1-270); settings: protein: recombinant; tags: N-terminal GST; dsDNA, one strand shown
Summary of the method: as §1

SPIB = SPIB (Homo sapiens, UniProt Q01892 1-262); settings: protein: recombinant; tags: N-terminal GST; dsDNA, one strand shown
Summary of the method: as §1

ELK3 = target: T6, ELK3 (Homo sapiens, UniProt P41970 1-407); settings: protein: recombinant; tags: N-terminal GST; dsDNA, one strand shown
T6 sequence: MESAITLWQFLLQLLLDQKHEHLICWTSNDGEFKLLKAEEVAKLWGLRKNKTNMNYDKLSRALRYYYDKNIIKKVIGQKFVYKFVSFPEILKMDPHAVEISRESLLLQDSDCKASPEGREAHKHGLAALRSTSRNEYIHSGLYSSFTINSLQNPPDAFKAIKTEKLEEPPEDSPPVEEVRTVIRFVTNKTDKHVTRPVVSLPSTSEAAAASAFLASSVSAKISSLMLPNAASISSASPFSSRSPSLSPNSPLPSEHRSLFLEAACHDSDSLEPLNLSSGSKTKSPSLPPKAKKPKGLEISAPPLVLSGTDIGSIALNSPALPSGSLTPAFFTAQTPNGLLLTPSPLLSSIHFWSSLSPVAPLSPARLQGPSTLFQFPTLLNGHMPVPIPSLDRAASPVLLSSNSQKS
Summary of the method: as §1

FEV = target: T7, FEV (Homo sapiens, UniProt Q99581 1-238); settings: protein: recombinant; tags: N-terminal GST; dsDNA, one strand shown
T7 sequence: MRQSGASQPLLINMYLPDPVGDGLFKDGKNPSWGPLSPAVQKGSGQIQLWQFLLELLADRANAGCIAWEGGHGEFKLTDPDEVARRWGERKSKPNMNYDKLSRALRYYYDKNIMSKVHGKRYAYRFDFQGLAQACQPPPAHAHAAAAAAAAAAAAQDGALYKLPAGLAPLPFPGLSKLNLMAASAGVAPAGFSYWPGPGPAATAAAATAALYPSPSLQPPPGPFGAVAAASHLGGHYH
Summary of the method: as §1

ETV5 = ETV5 (Homo sapiens, UniProt P41161 1-510); settings: protein: recombinant; tags: N-terminal GST; dsDNA, one strand shown
Summary of the method: as §1

HSF1 = HSF1 (Homo sapiens, UniProt Q00613 1-529); settings: protein: recombinant; tags: N-terminal GST; chain copies: 3; dsDNA, one strand shown
Summary of the method: as §1

SPIC = target: T8, SPIC (Homo sapiens, UniProt Q8N5J4 1-248); settings: protein: recombinant; tags: N-terminal GST; dsDNA, one strand shown
T8 sequence: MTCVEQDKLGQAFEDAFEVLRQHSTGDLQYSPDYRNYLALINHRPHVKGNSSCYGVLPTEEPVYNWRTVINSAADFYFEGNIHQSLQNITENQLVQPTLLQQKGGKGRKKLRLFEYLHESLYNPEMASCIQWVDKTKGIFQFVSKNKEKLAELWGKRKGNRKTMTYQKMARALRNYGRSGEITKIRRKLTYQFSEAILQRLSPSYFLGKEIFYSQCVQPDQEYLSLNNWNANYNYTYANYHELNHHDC
Summary of the method: as §1

ELF4 = ELF4 (Homo sapiens, UniProt Q99607 1-663); settings: protein: recombinant; tags: N-terminal GST; dsDNA, one strand shown
Summary of the method: as §1

ELK4 = target: T9, ELK4 (Homo sapiens, UniProt P28324-2 1-405); settings: protein: recombinant; tags: N-terminal GST; dsDNA, one strand shown
T9 sequence: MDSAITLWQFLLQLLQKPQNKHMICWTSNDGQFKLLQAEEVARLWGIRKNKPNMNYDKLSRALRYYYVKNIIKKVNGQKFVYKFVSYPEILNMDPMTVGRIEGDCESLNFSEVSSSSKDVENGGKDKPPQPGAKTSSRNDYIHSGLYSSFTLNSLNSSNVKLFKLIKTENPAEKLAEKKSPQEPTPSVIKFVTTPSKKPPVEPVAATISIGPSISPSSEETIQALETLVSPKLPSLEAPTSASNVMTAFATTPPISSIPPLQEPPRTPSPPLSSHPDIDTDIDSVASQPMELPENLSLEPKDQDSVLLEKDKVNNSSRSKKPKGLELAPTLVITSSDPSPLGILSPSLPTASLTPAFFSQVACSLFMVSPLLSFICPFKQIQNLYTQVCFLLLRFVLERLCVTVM
Summary of the method: as §1

ETV2 = target: T10, ETV2 (Homo sapiens, UniProt O00321 1-342); settings: protein: recombinant; tags: N-terminal GST; dsDNA, one strand shown
T10 sequence: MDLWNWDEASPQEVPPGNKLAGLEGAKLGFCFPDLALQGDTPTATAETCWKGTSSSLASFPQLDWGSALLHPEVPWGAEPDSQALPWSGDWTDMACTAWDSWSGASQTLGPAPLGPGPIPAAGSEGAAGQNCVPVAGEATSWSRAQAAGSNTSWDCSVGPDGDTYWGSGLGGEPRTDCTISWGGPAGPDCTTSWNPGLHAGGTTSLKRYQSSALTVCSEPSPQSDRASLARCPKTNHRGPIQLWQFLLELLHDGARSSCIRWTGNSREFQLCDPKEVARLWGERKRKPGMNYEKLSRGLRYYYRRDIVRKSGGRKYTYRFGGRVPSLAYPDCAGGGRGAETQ
Summary of the method: as §1

ELF3 = target: T11, ELF3 (Homo sapiens, UniProt P78545 1-371); settings: protein: recombinant; tags: N-terminal GST; dsDNA, one strand shown
T11 sequence: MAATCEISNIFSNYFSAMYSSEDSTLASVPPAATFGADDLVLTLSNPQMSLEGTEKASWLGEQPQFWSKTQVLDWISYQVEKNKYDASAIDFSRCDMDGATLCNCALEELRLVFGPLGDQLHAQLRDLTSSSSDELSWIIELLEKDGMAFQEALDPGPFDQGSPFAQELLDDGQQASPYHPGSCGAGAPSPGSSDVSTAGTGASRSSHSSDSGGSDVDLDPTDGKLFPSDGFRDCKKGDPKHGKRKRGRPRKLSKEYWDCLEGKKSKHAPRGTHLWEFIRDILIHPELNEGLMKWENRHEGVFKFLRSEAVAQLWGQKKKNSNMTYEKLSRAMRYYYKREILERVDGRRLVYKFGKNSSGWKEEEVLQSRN
Summary of the method: as §1

CRX = CRX (Homo sapiens, UniProt O43186 1-299); settings: protein: recombinant; tags: N-terminal GST; dsDNA, one strand shown
Summary of the method: as §1

ETV1 = ETV1 (Homo sapiens, UniProt P50549 1-477); settings: protein: recombinant; tags: N-terminal GST; dsDNA, one strand shown
Summary of the method: as §1

Chain of ETV1 (P50549 whole entry): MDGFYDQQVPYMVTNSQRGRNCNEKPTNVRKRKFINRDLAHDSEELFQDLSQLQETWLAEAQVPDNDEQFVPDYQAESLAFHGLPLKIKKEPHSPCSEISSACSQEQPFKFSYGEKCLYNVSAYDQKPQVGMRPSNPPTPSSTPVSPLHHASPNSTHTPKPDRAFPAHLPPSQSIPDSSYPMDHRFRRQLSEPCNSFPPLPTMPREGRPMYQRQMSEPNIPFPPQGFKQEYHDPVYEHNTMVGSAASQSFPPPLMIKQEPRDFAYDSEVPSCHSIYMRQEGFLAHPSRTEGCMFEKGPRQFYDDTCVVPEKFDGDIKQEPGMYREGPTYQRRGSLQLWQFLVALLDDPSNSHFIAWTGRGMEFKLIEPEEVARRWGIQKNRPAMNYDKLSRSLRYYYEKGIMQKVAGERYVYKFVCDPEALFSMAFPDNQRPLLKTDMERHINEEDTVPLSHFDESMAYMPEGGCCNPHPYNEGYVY
Chain of ELF1 (P32519 whole entry): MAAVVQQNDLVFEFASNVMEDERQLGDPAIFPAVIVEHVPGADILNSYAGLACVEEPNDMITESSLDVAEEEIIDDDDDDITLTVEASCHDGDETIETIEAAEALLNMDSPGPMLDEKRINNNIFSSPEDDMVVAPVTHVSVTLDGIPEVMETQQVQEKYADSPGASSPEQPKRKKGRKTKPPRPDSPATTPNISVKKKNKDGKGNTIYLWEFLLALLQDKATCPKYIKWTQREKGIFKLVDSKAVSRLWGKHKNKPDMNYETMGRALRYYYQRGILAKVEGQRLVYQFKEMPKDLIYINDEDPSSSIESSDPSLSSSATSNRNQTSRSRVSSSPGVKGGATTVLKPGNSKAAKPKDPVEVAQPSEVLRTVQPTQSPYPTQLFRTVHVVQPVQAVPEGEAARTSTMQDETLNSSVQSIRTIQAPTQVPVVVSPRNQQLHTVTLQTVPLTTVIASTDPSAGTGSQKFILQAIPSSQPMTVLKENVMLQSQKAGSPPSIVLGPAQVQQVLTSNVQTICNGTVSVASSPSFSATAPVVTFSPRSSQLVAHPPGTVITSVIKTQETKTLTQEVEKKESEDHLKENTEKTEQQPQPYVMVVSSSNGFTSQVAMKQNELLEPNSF
Chain of ELF4 (Q99607 whole entry): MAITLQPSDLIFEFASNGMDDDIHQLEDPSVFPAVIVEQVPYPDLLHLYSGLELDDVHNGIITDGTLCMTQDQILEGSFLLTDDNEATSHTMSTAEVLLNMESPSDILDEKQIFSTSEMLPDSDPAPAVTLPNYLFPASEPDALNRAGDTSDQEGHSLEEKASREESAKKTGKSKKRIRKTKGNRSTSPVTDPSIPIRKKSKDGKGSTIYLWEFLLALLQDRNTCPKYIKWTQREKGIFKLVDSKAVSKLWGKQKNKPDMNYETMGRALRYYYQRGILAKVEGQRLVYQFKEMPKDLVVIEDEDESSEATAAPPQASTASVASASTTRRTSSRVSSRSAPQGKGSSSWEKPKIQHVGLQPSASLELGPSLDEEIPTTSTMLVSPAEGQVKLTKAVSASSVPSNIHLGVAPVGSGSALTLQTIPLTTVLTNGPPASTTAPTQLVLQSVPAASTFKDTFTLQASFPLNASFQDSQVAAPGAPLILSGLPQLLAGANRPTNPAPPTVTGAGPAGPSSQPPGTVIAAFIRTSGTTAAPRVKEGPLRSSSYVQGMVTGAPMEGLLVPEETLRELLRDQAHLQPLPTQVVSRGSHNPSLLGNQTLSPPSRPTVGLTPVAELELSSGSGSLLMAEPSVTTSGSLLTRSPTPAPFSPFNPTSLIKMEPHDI
Chain of CRX (O43186 whole entry): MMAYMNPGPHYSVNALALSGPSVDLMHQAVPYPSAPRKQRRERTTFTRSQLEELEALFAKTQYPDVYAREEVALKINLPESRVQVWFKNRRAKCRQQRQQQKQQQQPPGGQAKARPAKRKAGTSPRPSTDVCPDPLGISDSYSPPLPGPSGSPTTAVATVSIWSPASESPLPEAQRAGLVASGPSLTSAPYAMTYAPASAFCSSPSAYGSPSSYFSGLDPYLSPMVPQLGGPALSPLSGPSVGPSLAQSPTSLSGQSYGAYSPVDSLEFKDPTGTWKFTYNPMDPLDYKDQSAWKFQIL
Chain of HSF1 (Q00613 whole entry): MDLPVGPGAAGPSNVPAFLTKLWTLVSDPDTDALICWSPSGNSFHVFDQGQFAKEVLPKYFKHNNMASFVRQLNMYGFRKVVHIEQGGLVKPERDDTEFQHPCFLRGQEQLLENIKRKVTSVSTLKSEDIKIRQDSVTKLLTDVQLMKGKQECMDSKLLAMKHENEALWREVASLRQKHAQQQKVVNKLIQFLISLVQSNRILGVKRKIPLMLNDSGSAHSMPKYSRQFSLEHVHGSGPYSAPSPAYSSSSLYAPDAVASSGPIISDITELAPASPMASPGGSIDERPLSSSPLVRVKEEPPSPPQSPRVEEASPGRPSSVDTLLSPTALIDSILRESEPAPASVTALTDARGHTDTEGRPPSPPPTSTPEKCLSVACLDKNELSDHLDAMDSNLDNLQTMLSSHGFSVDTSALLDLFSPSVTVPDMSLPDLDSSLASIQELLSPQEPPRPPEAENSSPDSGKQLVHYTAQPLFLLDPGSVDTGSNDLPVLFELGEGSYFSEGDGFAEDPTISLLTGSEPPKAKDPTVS
Chain of SPIB (Q01892 whole entry): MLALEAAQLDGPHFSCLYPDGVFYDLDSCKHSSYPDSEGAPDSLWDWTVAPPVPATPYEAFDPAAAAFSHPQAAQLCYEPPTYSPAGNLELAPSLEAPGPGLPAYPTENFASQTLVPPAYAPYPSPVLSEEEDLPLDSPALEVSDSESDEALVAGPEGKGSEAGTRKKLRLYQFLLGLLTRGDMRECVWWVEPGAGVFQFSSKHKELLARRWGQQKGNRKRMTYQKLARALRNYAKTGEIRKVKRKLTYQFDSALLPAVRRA
Chain of ETV5 (P41161 whole entry): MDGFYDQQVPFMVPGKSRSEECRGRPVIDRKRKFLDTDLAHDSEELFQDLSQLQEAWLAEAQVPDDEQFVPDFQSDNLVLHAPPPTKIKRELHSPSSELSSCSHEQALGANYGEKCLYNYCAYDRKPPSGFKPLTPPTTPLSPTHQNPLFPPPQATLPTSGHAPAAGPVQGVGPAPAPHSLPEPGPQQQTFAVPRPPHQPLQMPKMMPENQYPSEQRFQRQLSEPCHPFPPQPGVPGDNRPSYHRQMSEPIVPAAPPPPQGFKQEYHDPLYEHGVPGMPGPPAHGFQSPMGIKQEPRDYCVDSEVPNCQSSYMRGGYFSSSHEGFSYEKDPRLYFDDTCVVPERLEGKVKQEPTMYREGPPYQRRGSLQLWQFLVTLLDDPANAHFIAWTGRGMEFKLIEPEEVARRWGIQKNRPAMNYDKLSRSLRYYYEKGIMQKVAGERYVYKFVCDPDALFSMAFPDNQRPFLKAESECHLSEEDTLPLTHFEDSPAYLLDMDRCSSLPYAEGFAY

Q: Which binding signal (FLI1) does the source give for CCTCTG here?
A: 1.57 fold enrichment (6-mer frequency, TF over GST control)

Q: What about the binding signal (ELK1) of the same sequence?
A: 1.75 fold enrichment (6-mer frequency, TF over GST control)

Q: And the binding signal (GABPA)?
A: 1.63 fold enrichment (6-mer frequency, TF over GST control)

Q: And the binding signal (ERG)?
A: 1.62 fold enrichment (6-mer frequency, TF over GST control)

Q: What about the binding signal (ELF1) of the same sequence?
A: 1.65 fold enrichment (6-mer frequency, TF over GST control)

Q: And the binding signal (EHF)?
A: 1.67 fold enrichment (6-mer frequency, TF over GST control)

Q: And the binding signal (SPI1)?
A: 1.63 fold enrichment (6-mer frequency, TF over GST control)

Q: And the binding signal (SPIB)?
A: 1.6 fold enrichment (6-mer frequency, TF over GST control)

Q: What about the binding signal (ELK3) of the same sequence?
A: 1.58 fold enrichment (6-mer frequency, TF over GST control)

Q: And the binding signal (FEV)?
A: 1.48 fold enrichment (6-mer frequency, TF over GST control)

Q: What about the binding signal (ETV5) of the same sequence?
A: 1.56 fold enrichment (6-mer frequency, TF over GST control)

Q: And the binding signal (HSF1)?
A: 1.39 fold enrichment (6-mer frequency, TF over GST control)

Q: And the binding signal (SPIC)?
A: 1.44 fold enrichment (6-mer frequency, TF over GST control)

Q: And the binding signal (ELF4)?
A: 1.66 fold enrichment (6-mer frequency, TF over GST control)

Q: And the binding signal (ELK4)?
A: 1.9 fold enrichment (6-mer frequency, TF over GST control)

Q: What about the binding signal (ETV2) of the same sequence?
A: 1.5 fold enrichment (6-mer frequency, TF over GST control)

Q: And the binding signal (ELF3)?
A: 1.73 fold enrichment (6-mer frequency, TF over GST control)

Q: What about the binding signal (CRX) of the same sequence?
A: 1.36 fold enrichment (6-mer frequency, TF over GST control)

Q: And the binding signal (ETV1)?
A: 1.67 fold enrichment (6-mer frequency, TF over GST control)
